Measurements published in PubChem BioAssay (Tox21).
Records with an inconclusive call do not appear. Calls of active or inactive are those of the source. Unless noted, calls follow the shape of the dose curve; as a rule, active = well fitted curve in the direction sought with a large enough effect in the repeat runs; inconclusive = weak or mixed curves; inactive = no such curve, though single readings can be large; an effect the other way counts as inactive or inconclusive.

Experiments:
[1] = qHTS assay for small molecule agonists of the p53 signaling pathway - cell viability (AID 651633; calls by dose curve;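 also: p53RE-bla HCT reporter cells with a stable beta-lactamase p53 reporter; series mostly up to about 83 µM; nearly all actives have a fitted effect of over 30% in size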)
Procedure, shortened: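 Viability counter-read: CellTiter-Glo luminescence (30 min, room temperature) in the same p53RE-bla plates. These plates had been exposed to compounds for 16 h at 37 C.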

[2] = qHTS assay for small molecules that induce genotoxicity in human embryonic kidney cells expressing luciferase-tagged ATAD5 - cell viability (AID 651634; calls by dose curve; also: nearly all actives have a fitted effect of over 25% in size)
Procedure, shortened: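 15.5 hr compound or vehicle exposure of HEK293T cells expressing luciferase-tagged ATAD5 at 37C; live-cell protease activity is read by fluorescence after 30 min of CellTiter-Fluor.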

[3] = qHTS assay to test for compound auto fluorescence at 460 nm (blue) in HEK293 cells (AID 720678)
Procedure, shortened: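 Triamterene serves as the blue fluorophore standard. Compound signal at 405/460 nm is read in HEK293 wells (2,000 cells, 10% dialyzed FBS) after overnight treatment at 37C.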

[4] = qHTS assay to test for compound auto fluorescence at 590 nm (red) in HEK293 cells (AID 720679)
Procedure, shortened: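 We plated HEK293 cells in 10% dialyzed FBS medium, let them adhere for 4-5 hr, then added 23 nL compound. Overnight at 37C and 5% CO2 preceded fluorescence measurement at 540/590nm.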

[5] = qHTS assay to test for compound auto fluorescence at 460 nm (blue) in HEK293 cell free culture (AID 720681)
Procedure, shortened: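 Blue fluorescence (Ex 405/Em 460 nm, triamterene-equivalent) was read immediately after pin transfer of compound or DMSO into medium (DMEM, 10% FBS) without cells.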

[6] = qHTS assay to test for compound auto fluorescence at 590 nm (red) in HEK293 cell free culture (AID 720683)
Procedure, shortened: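 Red-channel autofluorescence of compounds in culture medium (DMEM, 10% FBS), no cells, measured at 540/590 nm. Rose Bengal sodium is the reference fluorophore for equivalence.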

[7] = qHTS assay to test for compound auto fluorescence at 590 nm (red) in HepG2 cell free culture (AID 720684)
Procedure, shortened: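 Cell-free; medium MEM + 10% FBS; compound or DMSO added by pintool; read Ex 540/Em 590 nm; Rose Bengal sodium as red reference fluorophore.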

[8] = qHTS assay to test for compound auto fluorescence at 460 nm (blue) in HepG2 cell free culture (AID 720685)
Procedure, shortened: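 Cell-free plates of MEM plus 10% FBS received 23 nL compound or DMSO vehicle; blue-channel (405/460 nm) intensity scored against triamterene as reference fluorophore.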

[9] = qHTS assay to test for compound auto fluorescence at 535 nm (green) in HepG2 cell free culture (AID 720686)
[10] = qHTS assay to test for compound auto fluorescence at 460 nm (blue) in HepG2 cells (AID 720687)
Procedure, shortened: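 Blue-channel autofluorescence (Ex/Em 405/460 nm, triamterene-equivalent) was measured after 1 hr compound exposure at 37 C, 5% CO2. Cells were HepG2, plated overnight at 37 C in MEM plus 10% FBS.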

[11] = qHTS assay to identify small molecule antagonists of the glucocorticoid receptor (GR) signaling pathway - cell viability counter screen (AID 720693); also: nearly all actives have a fitted effect of over 55% in size
[12] = qHTS assay to identify small molecule antagonists of the androgen receptor (AR) signaling pathway using the MDA cell line - cell viability counter screen (AID 743041; also: nearly all actives have a fitted effect of over 45% in size)
Procedure, shortened: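 Viability read by CellTiter-Fluor fluorescence in the same wells as the antagonist screen, added after 15.5 h of a 16 h, 37C exposure. Human breast carcinoma MDA-kb2 AR-luc cells, compounds co-dosed with agonist R1881.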

[13] = qHTS assay to identify small molecule antagonists of the estrogen receptor alpha (ER-alpha) signaling pathway - cell viability counter screen (AID 743074; calls by dose curve;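 also: HEK293 cells carrying ER-alpha-UAS-bla reporter stimulated with 17beta-estradiol; nearly all actives have a fitted effect of over 45% in size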)
[14] = target: Aromatase (Homo sapiens) (UniProt P11511); test: qHTS assay to identify aromatase inhibitors (AID 743083); also: series mostly up to about 70 µM; nearly all actives have a fitted effect of over 55% in size
[15] = qHTS assay to identify aromatase inhibitors - cell viability counter screen (AID 743084);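 also: cells stimulated with testosterone during compound exposure; nearly all actives have a fitted effect of over 55% in size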
[16] = qHTS assay to identify small molecule that activate the aryl hydrocarbon receptor (AhR) signaling pathway - cell viability counter screen (AID 743086);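 also: HepG2 liver cells carrying the AhR DRE luciferase reporter; series mostly up to about 70 µM; nearly all actives have a fitted effect of over 45% in size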
Procedure, shortened: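 Cytotoxicity counter screen: CellTiter-Fluor signal (30 min, 37 C) in 4000 HepG2 cells/well carrying the DRE-luciferase reporter, following 24 h compound exposure at 37 C.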

[17] = qHTS assay to identify small molecule phospholipidosis (PLD) inducers (AID 1259344; active = well fitted curve in the direction sought with a large enough effect; an effect the other way counts as inactive or inconclusive)
Procedure, shortened: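 Phospholipid accumulation was scored by imaging: fixed, Hoechst-counterstained HepG2 cells stained with LipidTOX Red after 24 h compound exposure at 37 C. Read-outs were pit count and pit intensity per well or per cell, with amiodarone and DMSO controls.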

[18] = qHTS assay to test for compound auto fluorescence at 590 nm (red) in HepG2 cells (AID 720674)
Procedure, shortened: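 Red autofluorescence (Ex/Em 540/590 nm, Rose Bengal sodium equivalents) was measured in HepG2 cells, 2,000 per well in MEM plus 10% FBS, plated overnight at 37 C. Readings were taken 1 hr after adding 23 nL compound or DMSO, at 37 C and 5% CO2.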

[19] = qHTS assay to test for compound auto fluorescence at 535 nm (green) in HEK293 cell free culture (AID 720682)
Procedure, shortened: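 DMEM + 10% FBS, cell-free; cpd or DMSO pinned in; Ex485/Em535 read; output as fluorescein-equivalent signal.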

[20] = qHTS assay to identify small molecule antagonists of the androgen receptor (AR) signaling pathway - cell viability counter screen (AID 743033; also: nearly all actives have a fitted effect of over 45% in size)

Measured: Potency

Sequence of Aromatase (Homo sapiens) (P11511 whole entry, looked up): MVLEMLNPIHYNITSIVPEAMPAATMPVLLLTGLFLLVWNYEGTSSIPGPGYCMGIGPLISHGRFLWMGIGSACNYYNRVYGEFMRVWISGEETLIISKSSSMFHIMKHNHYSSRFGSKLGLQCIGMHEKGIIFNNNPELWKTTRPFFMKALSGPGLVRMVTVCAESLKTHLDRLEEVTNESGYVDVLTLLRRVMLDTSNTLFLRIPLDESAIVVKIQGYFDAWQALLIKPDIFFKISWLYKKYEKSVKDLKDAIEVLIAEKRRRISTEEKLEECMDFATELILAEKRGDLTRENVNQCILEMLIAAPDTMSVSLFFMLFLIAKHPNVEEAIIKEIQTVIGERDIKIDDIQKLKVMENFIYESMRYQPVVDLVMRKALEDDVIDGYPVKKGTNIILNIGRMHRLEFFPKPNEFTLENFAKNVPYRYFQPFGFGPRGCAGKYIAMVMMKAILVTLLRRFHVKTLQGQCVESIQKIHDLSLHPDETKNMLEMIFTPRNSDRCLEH

CNC(C)CC1CCCCC1 (configuration not stated)
inactive: [1] | [2] | [3] | [4] | [5] | [6] | [7] | [8] | [9] | [10] | [11] | [12] | [13] | [14] | [15] | [16] | [17]

CCNC1(c2cccs2)CCCCC1=O (configuration not stated)
inactive: [1] | [2] | [18] | [3] | [4] | [5] | [19] | [6] | [7] | [8] | [9] | [10] | [11] | [20] | [12] | [13] | [14] | [15] | [16] | [17]

CCC1(c2ccccc2)C(=O)NC(=O)N(C)C1=O (configuration not stated)
inactive: [1] | [2] | [18] | [3] | [4] | [5] | [19] | [6] | [7] | [8] | [9] | [10] | [11] | [20] | [12] | [14] | [15] | [16] | [17]

N#CC1(N2CCCCC2)CCCCC1
inactive: [1] | [2] | [18] | [3] | [4] | [5] | [19] | [6] | [7] | [8] | [9] | [10] | [11] | [20] | [12] | [13] | [14] | [15] | [16] | [17]

CN[C@@H](C)Cc1ccccc1
inactive: [1] | [2] | [18] | [3] | [4] | [5] | [6] | [7] | [8] | [9] | [10] | [11] | [20] | [12] | [13] | [14] | [15] | [16] | [17]

CC(=O)[C@@]1(O)CC[C@H]2[C@@H]3CCC4=CC(=O)CC[C@]4(C)C3(F)[C@@H](O)C[C@@]21C (some centres not stated)
inactive: [1] | [2] | [3] | [4] | [5] | [6] | [8] | [9] | [10] | [11] | [20] | [12] | [13] | [14] | [15] | [16] | [17]

Cc1nnc2n1-c1sc(Br)cc1C(c1ccccc1Cl)=NC2
inactive: [1] | [2] | [18] | [3] | [4] | [5] | [19] | [6] | [7] | [8] | [9] | [10] | [11] | [20] | [12] | [13] | [14] | [15] | [16] | [17]

C[C@@H]1[C@H]2Cc3ccc(O)cc3[C@]1(C)CCN2C
inactive: [1] | [2] | [18] | [3] | [4] | [5] | [19] | [6] | [7] | [8] | [9] | [10] | [11] | [12] | [13] | [15] | [16] | [17]

C=CC[C@]1(O)CC[C@H]2[C@@H]3CCC4=CCCC[C@@H]4[C@H]3CC[C@@]21C
inactive: [1] | [2] | [18] | [3] | [4] | [5] | [6] | [7] | [8] | [9] | [10] | [11] | [20] | [12] | [13] | [15] | [16] | [17]

O=C1CN=C(c2ccccc2)c2cc(Cl)ccc2N1
inactive: [1] | [2] | [3] | [4] | [5] | [19] | [6] | [8] | [9] | [10] | [11] | [20] | [12] | [13] | [14] | [15] | [16] | [17]

CC(C)C[C@H]1C(=O)N2CCC[C@H]2[C@]2(O)O[C@](NC(=O)[C@@H]3C[C@@H]4c5cccc6[nH]cc(c56)C[C@H]4N(C)C3)(C(C)C)C(=O)N12
inactive: [1] | [18] | [3] | [4] | [5] | [6] | [8] | [9] | [10] | [11] | [20] | [12] | [13] | [14] | [15] | [17]

CC(C)[C@H]1C(=O)N2CCC[C@H]2[C@]2(O)O[C@](NC(=O)[C@@H]3C[C@@H]4c5cccc6[nH]cc(c56)C[C@H]4N(C)C3)(C(C)C)C(=O)N12
inactive: [1] | [2] | [18] | [3] | [4] | [5] | [6] | [7] | [8] | [9] | [11] | [20] | [13] | [14] | [15] | [17]

CN1CC[C@@]23CCCC[C@@H]2[C@@H]1Cc1ccc(O)cc13
inactive: [1] | [2] | [18] | [3] | [4] | [5] | [19] | [6] | [7] | [8] | [9] | [10] | [11] | [12] | [13] | [14] | [15] | [16] | [17]
